# KB-V1 cytotox – kills drug-selected multidrug resistant KB-V1 cells; KB-V1 MDR cells viability, CellTiter-Glo, 72 h; Potency, µM (top dose mostly 46.1 µM), hits mostly cytotoxic; hit rate 3.4% among 400,000; also: nearly all actives have a fitted effect of over 60% in size
#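 Drug-selected KB-V1 cells, grown in DMEM lacking phenol red with 10% FBS, receive compound titrations; after three days at 37 degrees C, surviving cell ATP is quantified by CellTiter-Glo luminescence and responses normalized and curve-fitted.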
# TDP1 cell noCPT – qHTS for Inhibitors of human tyrosyl-DNA phosphodiesterase 1 (TDP1): qHTS in cells in absence of CPT; DT40 Tdp1-/- hTDP1 cells, no CPT, ATP luminescence, 48 h; hit rate 15% among 420,000; Potency, µM (doses to about 46.2 µM), inactives show at the highest dose activity change, negative = growth inhibition, hits mostly inhibitors; also: nearly all actives have a fitted effect of over 55% in size
#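 A cellular qHTS used chicken DT40 cells lacking endogenous Tdp1 but carrying stably transfected human TDP1. Compounds were applied without camptothecin, and cell growth kinetics were judged by ATP-dependent luminescence after ≥48 hr.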
# HT1080 IDH1KD tx – kills HT-1080 cells with IDH1 knockdown | HT-1080 IDH1 knockdown viability, ATP luminescence, 48 h | Potency, µM (doses to about 46.1 µM), inactives show at the top dose activity, negative = toxicity, actives largely listed as cytotoxic | hit rate 2% among 360,000;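 also: 0% = DMSO wells and -100% = cell-free medium wells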
#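 After a 2 h attachment period, IDH1KD HT-1080 cells took pin-transferred compound for 48 h at 37 °C; ATP-based luminescence after 10 min room-temperature reagent incubation reported viability.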
# HT1080NT lethal – kills 2HG-producing HT-1080-NT fibrosarcoma cells; HT-1080-NT fibrosarcoma viability, CellTiter-Glo ATP luminescence, 48 h; Potency, µM (doses to about 46.1 µM), for the others: at the highest dose activity, negative = less viability, most hits filed as cytotoxic; hit rate 1.6% among 360,000;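 also: NT is the 2HG producing partner of a matched IDH1 knockdown line; 0% = DMSO-treated cells and -100% = media-only wells without cells; nearly all actives have a fitted effect of over 55% in size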
#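 Viability of the 2HG-overproducing fibrosarcoma line after 48 hours of compound exposure at 37 degrees C was determined by luminescence with CellTiter-Glo, and concentration-effect curves were then fitted and categorized.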
# TDP1 cell CPT – growth inhibition of DT40 Tdp1-/-;hTDP1 cells with camptothecin (screen for TDP1 inhibitors); chicken DT40 Tdp1-/-;hTDP1 cells + 20 nM CPT, ATP luminescence, 48 h; Potency, µM (titrated, usually from 46.2 µM), for inactives: at the highest dose activity change, negative = growth inhibition, usual class: inhibitors; hit rate 12% among 420,000; also: nearly all actives have a fitted effect of over 55% in size
#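 Cell growth measured by CellTiter-Glo luminescence after a minimum 48 h, 37 C compound exposure with 20 nM CPT in Tdp1-knockout DT40 cells stably expressing hTDP1, seeded 400/well; qHTS titration format.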
# KB-3-1 cytotox – KB-3-1 parental cell cytotoxicity; KB-3-1 viability, CellTiter-Glo ATP luminescence, 72 h; Potency, µM (series often up to 46.1 µM), hits mostly cytotoxic; hit rate 1.4% among 400,000; AID 1347075; also: nearly all actives have a fitted effect of over 60% in size
#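 Cells are dispensed, compounds pinned in, plates held at 37 °C for 72 h, then CellTiter-Glo is added and luminescence read after 10 minutes. Cell line: parental KB-3-1 in phenol-red-free DMEM, 10% FBS.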
# Numbers without * were called inactive; i = inactive; ? = inconclusive; . = no result shown. An excerpt weighted towards active compounds, which were near 19% of everything screened. Calls follow the shape of the dose curve; as a rule, active = well fitted curve in the direction sought with a large enough effect; inconclusive = small, poorly fitted or top-dose-only effect, or another doubt; inactive = no such curve, though single readings can be large; an effect the other way counts as inactive or inconclusive. Unless noted, % is scaled to controls: 0 for no effect and ±100 for the full control effect; potency is read from the fitted curve at half-maximal effect.
SMILES,KB-V1 cytotox,TDP1 cell noCPT,HT1080 IDH1KD tx,HT1080NT lethal,TDP1 cell CPT,KB-3-1 cytotox
CN(C)c1ccc(-c2ccnc3c2CC(C)(C(=O)Nc2ccc(F)c(Cl)c2)O3)cc1 (stereo not drawn),i,?,29.1%,26.6%,?,i
CCOC(=O)C1=C(N)Oc2ccc3ccccc3c2C1c1ccc(O)cc1 (stereo not drawn),i,?,-17.5%,-6.4%,?,i
Cc1nn(CC(=O)NC2CCCCC2)c(C)c1[N+](=O)[O-],i,-11.3%,-8.6%,-4.9%,3.3%,i
COc1ccc(NC(=O)N(C)C[C@H]2OCCCC[C@@H](C)Oc3ccc(N(C)C)cc3C(=O)N([C@H](C)CO)C[C@@H]2C)cc1,i,?,10.8%,14.3%,-26.6%,?
O=C(CSc1ncc2c(n1)-c1ccccc1N(Cc1ccc(F)cc1)S2(=O)=O)NCCc1ccccc1,i,?,.,.,?,i
C/C(=N\NC(=O)c1ccc(CN2CCc3ccccc3C2)cc1)c1ccccc1O,?,8.2µM*,20.6µM*,?,11.6µM*,14.6µM*
O=C(c1ccc2c(c1)N(Cc1ccccc1F)C(=O)c1ccccc1S2=O)N1CCN(c2ccccc2)CC1 (stereo not drawn),i,16.4µM*,.,.,23.1µM*,i
O=C1Nc2ccccc2-n2nnnc2C1N1CCN(C(=O)c2ccco2)CC1 (stereo not drawn),i,24.9%,2.5%,12.8%,-2.9%,i
Nc1ccc2nc(-c3cccs3)[nH]c2c1,i,?,-23.0%,-9.5%,20.6µM*,i
O=C(COc1ccc(Br)cc1)c1ccc2c(c1)CCCC2,i,23.1µM*,8.1%,-1.6%,?,i
Cc1ccc(NC(=O)CSc2nc3c(c(=O)[nH]2)CN(Cc2ccccc2)CC3)cc1Cl,?,?,.,.,?,i
O=c1c2ccccc2cnn1Cc1nnc(-c2cccs2)o1,?,?,0.2%,2.0%,-17.5%,i
CCOP(=O)(c1ccccc1)c1nc(-c2ccccc2C)oc1N1CCCCC1 (stereo not drawn),?,13µM*,?,?,13µM*,?
COc1ccc(CN2CCC(C(=O)c3ccc(Cl)cc3)CC2)cc1,i,16.4µM*,-2.7%,1.5%,23.1µM*,i
O=C(Cc1cccs1)Nc1ccc(Cl)cc1,i,?,14.6%,5.2%,-20.4%,i
COc1cc(OC)c(NC(=O)N2CCOc3ccc(C)cc32)cc1Cl,i,?,.,.,?,i
Cc1ccc(-c2nn3c(C)nnc3s2)cc1N,?,0.2%,2.3%,10.0%,13.1%,?
CCOc1ccc2[nH]c3c(NCCc4ccc(OC)c(OC)c4)ncnc3c2c1,i,2.91µM*,?,?,4.11µM*,i
CCOC(=O)C1CCN(CC(=O)Nc2c(C(=O)OC)[nH]c3ccc(Cl)cc23)CC1,?,10.3µM*,?,-13.6%,23.1µM*,i
Cc1nnc(C)c2c(C)n(-c3ccccc3N)c(C)c12,i,?,0.0%,-17.3%,20.6µM*,i
Cc1ccccc1/C=C/c1nc2ccccc2c(=O)[nH]1,?,?,-25.4%,-22.1%,16.4µM*,?
COC(=O)C1C(c2ccccc2)C(C(=O)OCc2ccco2)C1c1ccccc1 (stereo not drawn),13µM*,?,-22.7%,6.8%,?,?
Cc1ccc(S(=O)(=O)N2CCN(CC(=O)Nc3ccc(N4CCOCC4)cc3)CC2)cc1C,?,-0.9%,5.7%,4.9%,-11.3%,i
